3CLpro inhibitor: SARS-CoV 3CLpro protease inhibitors, primary screen, biochemical, quenched FRET; Replicase polyprotein 1ab (Severe acute respiratory syndrome coronavirus), P0C6X7; recombinant SARS-CoV 3CLpro, quenched FRET peptide cleavage; AID 1706, 2009; inhibition, % at 6 µM; hit rate 0.14% among 290,000; in the data active = inhibition above about 12%
GDH-TPI counter-1: GDH-TPI coupling enzyme inhibitors, primary screen, artefact control for M. tuberculosis FBA inhibitor project, biochemical, absorbance, full deck; GDH-TPI coupled enzyme counterscreen, NADH absorbance; inhibition, % at 4.8 µM; hit rate 1.2% among 360,000; AID 588335, 2011; in the data active = inhibition above about 30%;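 note: 0% = DMSO wells and 100% = wells lacking the enzyme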
PrPC surface inh: inhibitors of human cell surface prion protein PrPC, primary screen, cell-based, TR-FRET; inhibition, % at 13.8 µM; TR-FRET read-out; hit rate 0.43% among 370,000; in the data active = inhibition above about 24%; note: 0% = median of the test wells and 100% = reference compound wells
FBA Mtb inh: Mtb FBA enzyme inhibitors, primary screen, biochemical, fluorescence, strain H37Rv | inhibition, % at 1 µM | AID 588726, 2011 | hit rate 2.3% among 360,000 | Fructose-bisphosphate aldolase (Mycobacterium tuberculosis (strain ATCC 25618 / H37Rv)), … | purified M. tuberculosis FBA, fluorescence read-out;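 note: 0% = vehicle and 100% = reference inhibitor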
Target sequence (P9WQA3 whole entry, looked up): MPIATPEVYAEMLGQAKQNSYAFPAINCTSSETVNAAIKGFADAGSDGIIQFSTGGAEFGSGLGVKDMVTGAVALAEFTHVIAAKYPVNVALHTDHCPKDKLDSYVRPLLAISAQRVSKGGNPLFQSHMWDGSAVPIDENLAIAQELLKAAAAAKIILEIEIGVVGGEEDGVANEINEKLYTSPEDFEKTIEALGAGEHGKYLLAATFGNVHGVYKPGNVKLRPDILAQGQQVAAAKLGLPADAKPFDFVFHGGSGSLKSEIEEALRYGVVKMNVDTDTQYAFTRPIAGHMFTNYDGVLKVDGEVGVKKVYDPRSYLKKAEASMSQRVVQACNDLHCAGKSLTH
Vc quorum ag: inducers of Vibrio cholerae quorum light production without autoinducers, primary screen, BH1578 luxS cqsA deficient, single point; V. cholerae BH1578 lux reporter, luminescence, 6 h; AID 588436, 2011; activation, % at 18.7 µM; hit rate 0.16% among 350,000; in the data active = activation mostly above about 9.7%, no sharp cut-off
Mtb FBA confirm: M. tuberculosis aldolase blockers, biochemical, fluorescence, strain H37Rv, confirmation; purified M. tuberculosis FBA, fluorescence read-out; inhibition, % at 1 µM; hit rate 78% among 5,600; shares compounds with FBA Mtb inh; AID 651616, 2012;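 note: 0% = vehicle wells and 100% = reference inhibitor wells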
GDH-TPI counter-2: GDH-TPI coupling enzyme inhibitors, artefact control for M. tuberculosis FBA inhibitor project, biochemical, fluorescence, high throughput; shares compounds with FBA Mtb inh; GDH-TPI coupled enzyme counterscreen; inhibition, % at 1 µM; hit rate 81% among 5,600; AID 652141, 2013; in the data active = inhibition above about 10%
Numbers without * were called inactive; i = inactive; / = no result given; + = active, no number. Sampled rows, rich in hits. Any-hit rate of the full collection: about 3.9%. Cut-off read from the data, not from the text of the source, unless noted: active = inhibition above about 27%; inactive = the rest.

SMILES | 3CLpro inhibitor | GDH-TPI counter-1 | PrPC surface inh | FBA Mtb inh | Vc quorum ag | Mtb FBA confirm | GDH-TPI counter-2
Cc1oc2c(c(C)cc3oc(=O)c(CC(=O)NCCC(=O)O)c(C)c32)c1C | -1.3 | 23.1 | -7.7 | 30.8* | -1.2 | 159.0* | 99.2*
CCOC(=O)Cc1csc(/N=C/c2c(O)n(-c3ccccc3C(F)(F)F)c(=O)c3ccccc23)n1 | 0.0 | 17.9 | 3.4 | 104.8* | i | 85.8* | 58.4*
O=S(=O)(c1cccs1)N1CN(Cc2ccccc2)c2nc3ccccc3nc21 | 0.5 | 35.6* | 1.7 | 32.4* | i | 39.8* | 27.1*
COc1cc(C#N)c(N=C(SCC#N)N2CCOCC2)cc1OC | -2.0 | 2.4 | -3.6 | 4.2 | -0.5 | / | /
O=C1Nc2ccccc2N(C(=O)c2ccc(-c3ccccc3)cc2)C1c1nc2ccccc2[nH]1 (centres undefined) | / | / | -42.1 | / | / | / | /
O=C(O)CN1C(=O)/C(=C/c2cccc(Cl)c2)Oc2ccccc21 | 2.7 | 18.2 | 2.8 | 67.2* | i | + | +
COc1ccc(/C=C/C(=O)Nc2cc(=O)n(C)c(=O)n2C)cc1 | -1.2 | 27.1 | -20.3 | 0.1 | i | / | /
CC1(C)Cc2nc(NC3CCCCC3)c(C#N)cc2CO1 | 3.9 | 11.0 | -2.7 | 35.8* | -0.3 | 127.4* | 110.6*
Cc1cccc2c1-c1sc(C(=O)N3CCCCC3)cc1CO2 | 4.3 | 10.9 | -6.5 | 42.2* | -0.2 | 10.9 | 19.1*
CCc1cc(=O)oc2c(C)c(OC(C)C(=O)N3CCC[C@@H]3C(=O)O)ccc12 (some centres undefined) | 3.7 | 17.6 | -3.0 | 42.0* | -0.4 | 53.7* | 61.5*
COc1ccc(C2C(C#N)=C(N)OC3=C2C(=O)CC(C)(C)C3)cc1Cn1nc(C)c([N+](=O)[O-])c1C (centres undefined) | -0.8 | -3.9 | 1.1 | 39.3* | 0.2 | 54.1* | 46.8*
CC(=O)N[C@H]1C[C@@H]2O[C@H](CO)CC[C@@H]2O[C@@H]1CCc1ccc(-c2ccc(F)cc2)cc1 | / | / | 5.6 | / | / | / | /
Cn1nccc1C(=O)Nc1ccc2c(c1)OCO2 | -5.2 | -3.1 | 1.0 | 2.2 | 0.7 | / | /
O=C1N=C(N2CCCCC2)S/C1=C\c1ccncc1 | -0.3 | 25.7 | 3.3 | -4.0 | -2.0 | / | /
Cc1ccc(CNC(=O)CN(C(=O)C2(C)CC(=O)N=C3C=CC=CN32)c2cccc(C)c2C)cc1 (centres undefined) | -5.3 | 1.5 | -0.8 | 110.6* | -0.2 | 93.1* | 85.7*
Cc1cc(=O)oc2cc(OCC(=O)N3CCC(C(N)=O)CC3)ccc12 | 1.5 | 19.6 | -5.3 | 27.1* | -0.4 | + | +
Cc1nc2ccc(NC(=O)N3CCOCC3)cc2nc1C | -11.6 | 8.9 | 1.3 | 42.6* | i | + | 147.3*
COCCn1nc2cc(C(=O)NCC34CC5CC(CC(C5)C3)C4)ccc2c1OC | 1.6 | 9.4 | 0.8 | 43.4* | -4.5 | + | +
COc1cc2nn(-c3ccccc3N)nc2cc1OC | / | 25.3 | -1.9 | 0.1 | -2.9 | / | /
CCCCNC(=O)N1CCCN(c2ccc(C#N)cn2)CC1 | 4.2 | -2.1 | 1.6 | -2.5 | -0.5 | / | /
O=C(N/N=C/c1ccc([N+](=O)[O-])o1)c1ccc(NS(=O)(=O)c2cccs2)cc1 | 3.7 | 16.9 | -33.2 | 7.9 | i | / | /
CCOC(=O)NN1C(=O)c2ccccc2NC1c1ccccc1 (centres undefined) | 0.9 | 7.8 | -4.2 | 39.5* | -0.3 | + | +
C=CCn1c[n+](CC(=O)c2ccc(Br)s2)c2ccccc21 | -0.6 | 3.1 | 12.4 | 1.4 | -0.7 | / | /
CN1C2=N[C@@H](c3ccccc3)CC(=O)N2/C(=C\c2ccccc2)[C@H]1c1ccccc1 | / | / | 7.8 | / | / | / | /
c1ccc2c(c1)COc1c3ncccc3nn1-2 | / | 22.7 | -3.1 | 32.6* | i | 36.9* | 32.1*
SMILES | 3CLpro inhibitor | GDH-TPI counter-1 | PrPC surface inh | FBA Mtb inh | Vc quorum ag | Mtb FBA confirm | GDH-TPI counter-2
Cc1coc2c1c(C)cc1oc(=O)c(CC(=O)NCC(=O)O)c(C)c12 | -0.9 | 18.9 | 9.0 | 101.1* | i | 141.3* | 94.2*
COC(=O)C1=CN(c2ccc(F)cc2)C=C(C(=O)OC)C1c1ccc(O)cc1 | 3.3 | 9.3 | 8.8 | 70.8* | i | 95.8* | 82.3*
Cc1ccc(S(=O)(=O)NC(=O)C2(C)CCN2C(=O)Cc2cccs2)cc1 (centres undefined) | / | 8.4 | -0.1 | 1.3 | 0.6 | / | /
CCCCNC(=O)c1nc(C2CCN(S(=O)(=O)c3ccc(C(F)(F)F)cc3)CC2)oc1-c1ccccc1 | / | / | 8.1 | / | / | / | /
COc1ccc(Br)cc1S(=O)(=O)N1CCOCC1 | 0.4 | 3.1 | 1.2 | 4.9 | i | / | /
O=C(CCC(=O)N1CCN(Cc2ccc(F)cc2)CC1)Nc1nnc(C(F)(F)F)s1 | 0.8 | 6.7 | -2.4 | 1.0 | -0.1 | / | /
COc1ccccc1C1CC(c2ccc(NS(C)(=O)=O)cc2)=NN1C(=O)c1ccccc1 (centres undefined) | 7.5 | 9.3 | -3.2 | -11.8 | 0.6 | / | /
O=C(CN1C(=O)COc2ccccc21)NCCCN1CCOCC1 | -2.3 | 4.5 | -1.6 | 1.2 | -0.3 | / | /
CCOC(=O)C(CC)c1cc2n(c(=O)c1C#N)CCC21OCCO1 (centres undefined) | / | / | 5.9 | 69.1* | / | + | +
Nc1ccc(C#Cc2ccc3oc4ccccc4c(=O)c3c2)cc1 | / | 17.9 | 23.4 | 3.4 | -1.7 | / | /
CCOC(=O)c1oc2nc(C)c3c(c2c1N)CC(C)(C)OC3 | 3.5 | 0.6 | -1.4 | 34.0* | 2.9 | 100.4* | 75.2*
COc1ccc(OC)c(C2=NS(=O)(=O)N(C)C(C(=O)Nc3ccc(F)cc3F)=C2)c1 | 1.2 | 14.4 | -6.0 | -4.5 | -0.6 | / | /
CCc1cc(=O)n2c([nH]c3ccccc32)c1C#N | 2.9 | 1.2 | 1.7 | 66.3* | -0.1 | 59.6* | 50.3*
Cc1c(NC(=O)CN2C(=O)NC3(CCCCC3)C2=O)c(=O)n(-c2ccccc2)n1C | -0.1 | -4.9 | 0.2 | 4.7 | 1.7 | / | /
Cc1cc(OCC(=O)N2C[C@H]3C[C@@H](C2)c2cccc(=O)n2C3)c2c(C)cc(=O)oc2c1 | 1.9 | 16.7 | -3.8 | 34.1* | -0.3 | + | +
FC(F)(F)c1cc(-c2cccs2)nc(-n2cc(Cl)cn2)n1 | -1.9 | 19.7 | -8.9 | 30.2* | i | 40.8* | 35.2*
CCOC(=O)C1=C(C)Nc2nc(C)nn2C1c1ccc(OC)c(OC)c1 (centres undefined) | -3.8 | 3.0 | 3.6 | -2.0 | -0.2 | / | /
CCN(CC(=O)NCc1ccc(F)cc1)C(=O)CCNS(=O)(=O)c1cccc(C)c1 | / | 9.6 | 2.2 | 0.0 | 0.0 | / | /
N=c1c(S(=O)(=O)c2ccccc2)cc2c(=O)n3ccccc3nc2n1CC1CCCO1 (centres undefined) | -0.5 | 15.7 | -20.4 | 68.8* | -0.7 | + | +
